According to PubChem BioAssay (NCATS):
Records with an inconclusive call do not appear. Entries that show only a call come without a potency. Active and inactive are the calls of the source. Unless noted, calls follow the shape of the dose curve; as a rule, active = well fitted curve in the direction sought with a large enough effect; inconclusive = small, poorly fitted or top-dose-only effect, or another doubt; inactive = no such curve, though single readings can be large; an effect the other way counts as inactive or inconclusive.

Legend:
[1] = target: Rap guanine nucleotide exchange factor 3 (Homo sapiens) (UniProt O95398); assay: Counterscreen qHTS for antagonist of cAMP-regulated guanine nucleotide exchange factor 3 (EPAC1) (AID 1645888);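 also: fluorescence loss as bound BODIPY-GDP is released from Rap1B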
Sequence of Rap guanine nucleotide exchange factor 3 (Homo sapiens) (O95398 whole entry, looked up): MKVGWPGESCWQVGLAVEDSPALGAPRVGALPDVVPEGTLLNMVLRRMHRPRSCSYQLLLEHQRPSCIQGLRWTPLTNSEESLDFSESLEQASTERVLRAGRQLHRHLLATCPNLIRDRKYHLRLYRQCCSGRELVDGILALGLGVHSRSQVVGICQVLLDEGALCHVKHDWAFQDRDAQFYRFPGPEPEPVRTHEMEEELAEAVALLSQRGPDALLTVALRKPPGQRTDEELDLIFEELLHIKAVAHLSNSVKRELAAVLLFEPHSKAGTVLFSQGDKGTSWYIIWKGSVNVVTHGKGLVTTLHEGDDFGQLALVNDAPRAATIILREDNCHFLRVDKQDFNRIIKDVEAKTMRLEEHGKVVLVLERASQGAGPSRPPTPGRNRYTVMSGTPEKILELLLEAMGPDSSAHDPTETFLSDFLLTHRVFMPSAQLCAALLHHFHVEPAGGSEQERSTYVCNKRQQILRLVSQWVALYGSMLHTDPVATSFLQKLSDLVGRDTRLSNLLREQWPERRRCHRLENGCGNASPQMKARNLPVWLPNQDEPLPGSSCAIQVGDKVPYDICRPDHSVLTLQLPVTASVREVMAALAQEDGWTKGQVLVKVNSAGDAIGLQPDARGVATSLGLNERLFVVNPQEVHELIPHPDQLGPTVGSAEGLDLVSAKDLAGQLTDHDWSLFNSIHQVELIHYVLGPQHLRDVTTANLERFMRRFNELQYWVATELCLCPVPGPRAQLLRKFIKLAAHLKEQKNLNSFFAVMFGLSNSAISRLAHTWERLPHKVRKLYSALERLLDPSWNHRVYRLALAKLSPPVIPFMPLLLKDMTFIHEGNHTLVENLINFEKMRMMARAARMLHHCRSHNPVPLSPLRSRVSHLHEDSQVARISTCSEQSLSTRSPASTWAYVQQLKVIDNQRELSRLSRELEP
Procedure, shortened: (§1)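 Rap1B-BODIPY-GDP 250 nM + GDP 50 uM; cpds 7-pt, final 9.74 nM–152 uM (activator mode) or from 7.32 nM upwards (inhibitor mode); RT; FI 480/540 nm at 5 and 30 min, then ± cAMP, reread.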

[2] = target: Rap guanine nucleotide exchange factor 3 (Homo sapiens) (UniProt O95398); assay: Counterscreen qHTS for agonist of cAMP-regulated guanine nucleotide exchange factor 3 (EPAC1) (AID 1645889); also: nearly all actives have a fitted effect of over 40% in size
Procedure, shortened: as §1

[3] = target: Cytochrome P450 3A4 (Homo sapiens) (UniProt P08684); assay: qHTS Assay for Inhibitors and Substrates of Cytochrome P450 3A4 (AID 884); also: nearly all actives have a fitted effect of over 50% in size
Sequence of Cytochrome P450 3A4 (Homo sapiens) (P08684 whole entry, looked up): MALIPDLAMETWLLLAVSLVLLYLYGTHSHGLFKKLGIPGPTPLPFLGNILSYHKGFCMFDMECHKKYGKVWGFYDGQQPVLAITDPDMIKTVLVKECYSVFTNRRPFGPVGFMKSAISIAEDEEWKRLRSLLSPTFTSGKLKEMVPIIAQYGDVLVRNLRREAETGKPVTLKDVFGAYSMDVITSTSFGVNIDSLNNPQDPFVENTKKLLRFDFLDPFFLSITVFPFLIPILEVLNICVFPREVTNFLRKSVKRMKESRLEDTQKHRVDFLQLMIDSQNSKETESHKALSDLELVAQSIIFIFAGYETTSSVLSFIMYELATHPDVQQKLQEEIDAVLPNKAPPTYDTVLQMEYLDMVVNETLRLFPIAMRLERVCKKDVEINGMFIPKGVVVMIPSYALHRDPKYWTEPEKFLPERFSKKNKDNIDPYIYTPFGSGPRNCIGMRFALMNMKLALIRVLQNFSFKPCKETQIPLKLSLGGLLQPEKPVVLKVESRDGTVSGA
Procedure, shortened: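 Luminescent readout of luciferin produced by CYP3A4 (20 nM) dealkylation of Luciferin-PPXE, 25 uM (its KM). NADPH-driven reaction ran 60 min at RT after 10 min compound preincubation; data scaled to 57 uM ketoconazole as 100% inhibition.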

[4] = Confirmation and Secondary Assay for Modulators of Hemoglobin Beta Chain Splicing at IVS2 654 locus (AID 910);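 also: HeLa cells stably carrying EGFP split by mutant beta-globin IVS2-654 intron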
Procedure, shortened: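 Readout: per-well total peak green fluorescence (488 nm ex, 500–520 nm em) from objects 5–250 µm, reflecting correct splicing of an EGFP-654 reporter. Compounds were applied for 2 days at 37 °C to overnight-plated HeLa EGFP-654 cells; controls were DMSO and 500 nM IVS2-654 PNA.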

[5] = Confirmation and Secondary Assay for Modulators of Hemoglobin Beta Chain Splicing at IVS2 705 locus (AID 930);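 also: HeLa cells stably expressing the EGFP-705 splicing reporter; GFP fluorescence per well restored by corrected splicing of the IVS2-705 intron in EGFP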
Procedure, shortened: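 HeLa cells stably carrying EGFP interrupted by mutant beta-globin intron 2 (IVS2-705) treated 2 days at 37C with compound; 500 nM antisense PNA as control. Correct splicing read as total peak GFP intensity per well by laser-scanning cytometry.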

[6] = qHTS Assay for Lipid Storage Modulators (AID 1519; calls by dose curve); settings: Drosophila S3 cells, BODIPY lipid droplet/cell ratio, laser cytometry, cells loaded with oleic acid; for activity change, negative = inhibition: at 57.5 µM (top of the series)
Procedure, shortened: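 Cells seeded at 5,000 per well were treated with compounds over a concentration series and loaded with oleic acid (400 uM, as added). Lipid droplet fluorescence (488 nm excitation, 500-530 nm channel) was read by laser-scanning cytometry and normalized to 20 uM Triacsin C.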

[7] = target: Ubiquitin carboxyl-terminal hydrolase 1 (Homo sapiens) (UniProt O94782); assay: Inhibitors of USP1/UAF1: Pilot qHTS (AID 504865);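 also: rhodamine fluorescence freed from ubiquitin-rhodamine substrate followed over time; top concentration of the series differs between compounds; nearly all actives have a fitted effect of over 35% in size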
Sequence of Ubiquitin carboxyl-terminal hydrolase 1 (Homo sapiens) (O94782 whole entry, looked up): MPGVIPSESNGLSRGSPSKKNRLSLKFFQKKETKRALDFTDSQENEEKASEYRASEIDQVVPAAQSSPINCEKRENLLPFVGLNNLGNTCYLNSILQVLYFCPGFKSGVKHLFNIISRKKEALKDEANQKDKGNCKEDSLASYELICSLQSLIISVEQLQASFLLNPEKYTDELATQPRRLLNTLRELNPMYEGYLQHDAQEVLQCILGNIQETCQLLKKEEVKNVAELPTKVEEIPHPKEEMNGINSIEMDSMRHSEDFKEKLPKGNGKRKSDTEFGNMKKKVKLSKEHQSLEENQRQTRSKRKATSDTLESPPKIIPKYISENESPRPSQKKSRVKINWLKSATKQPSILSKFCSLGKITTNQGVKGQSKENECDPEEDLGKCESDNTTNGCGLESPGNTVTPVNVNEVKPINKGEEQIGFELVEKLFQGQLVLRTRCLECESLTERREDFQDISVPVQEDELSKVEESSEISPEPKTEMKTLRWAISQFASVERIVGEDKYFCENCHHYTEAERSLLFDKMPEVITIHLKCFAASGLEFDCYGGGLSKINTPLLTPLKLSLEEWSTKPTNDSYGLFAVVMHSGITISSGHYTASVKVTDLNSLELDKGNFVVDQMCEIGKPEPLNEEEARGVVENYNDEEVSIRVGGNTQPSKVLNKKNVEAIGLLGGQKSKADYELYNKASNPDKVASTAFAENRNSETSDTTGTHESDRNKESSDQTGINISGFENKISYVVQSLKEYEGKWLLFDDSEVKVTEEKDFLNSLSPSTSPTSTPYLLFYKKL
Procedure, shortened: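 1nM USP1/UAF1 + cpd, 15 min RT; start w/ Ub-Rho 150nM final; kinetic FL 480/540 nm, 6 reads q60 s. Buffer 50mM HEPES pH 7.8, 0.5mM EDTA, 1mM TCEP, 0.01% Tween-20, 0.1 mg/ml BSA.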

[8] = NCATS anti-infectives library activity on HEK293 viability as a counter-qHTS vs the C. elegans viability qHTS (AID 1745854);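 also: HEK293 cells exposed to compounds for 24 hr before the viability read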
Procedure, shortened: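 Counter-screen for cytotoxicity: HEK293, 24 hr, 37C, compounds up to 41.7 uM final (a dilution series, 1:5). Readout CellTiter-Glo luminescence, 10 min RT. Digitonin control, 83.3 uM final.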

[9] = AP1 Signaling Pathway (AID 357; active = well fitted curve in either direction with a large enough effect, not every such curve was filed as active;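 also: ME-180 reporter cells stimulated with EGF at its EC50 level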); settings: ME-180 AP-1-bla reporter, EGF-induced, beta-lactamase ratio, 5 h; at 7.69 µM (top of the series) unless noted
Procedure, shortened: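 Read-out was the 460nm/530nm emission ratio (excitation 405nm) after CCF4 loading for 2.5 hours at room temperature. Cells carried an AP-1-driven beta-lactamase reporter, were stimulated with EC50 EGF plus compound for 5 hours, and AC50 values came from titrations.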

[10] = NFAT Signaling Pathway (AID 444; active = well fitted curve in either direction with a large enough effect, not every such curve was filed as active;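 also: carbachol stimulus at about its EC50 of 1 µM final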); settings: Jurkat NFAT-bla M1, carbachol, beta-lactamase ratio, 5 h; at 7.69 µM (top of the series) unless noted
Procedure, shortened: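 Read-out: CCF4 FRET ratio (460 nm/530 nm) after 1 h RT dye loading, used for %activity and AC50 from titration series. Cells: Jurkat NFAT-β-lactamase/M1 line, treated with compound plus 1 uM carbachol for 5 h, 37 °C.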

[11] = Stat Signaling Pathway (AID 446; active = well fitted curve in either direction with a large enough effect, not every such curve was filed as active;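 also: ME-180 cervical cancer cells given 40 pM IL-6 alongside compound; SIE-controlled beta-lactamase reporter measured as 460/530 nm FRET emission ratio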); settings: ME-180 (cervical carcinoma) SIE beta-lactamase reporter, IL-6 stimulated, 5 h; at 7.69 µM (top of the series) unless noted
Procedure, shortened: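 Overnight-plated ME-180 cells bearing a STAT Inducible Element beta-lactamase reporter; 5 h co-exposure to compound and 40 pM IL-6; values normalized to 300 pM IL-6 and 125 nM JAK inhibitor controls.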

[12] = target: Glucocorticoid receptor (Homo sapiens) (UniProt P04150); assay: GR-GFP Redistribution (AID 450;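 active = compounds whose dose series gives a full or clear partial fitted curve of increased nuclear translocation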; also: potency is read from the fitted curve at half-maximal effect); settings: U2OS GR-GFP nuclear translocation, laser cytometry, 2 h
[13] = target: DNA repair nuclease/redox regulator APEX1 (Homo sapiens) (UniProt P27695); assay: qHTS Validation Assay for Inhibitors of the Human Apurinic/apyrimidinic Endonuclease 1 (APE1) (AID 1705;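 also: TAMRA fluorescence gain over two minutes as APE1 cuts a quenched THF abasic duplex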)
Sequence of DNA repair nuclease/redox regulator APEX1 (Homo sapiens) (P27695 whole entry, looked up): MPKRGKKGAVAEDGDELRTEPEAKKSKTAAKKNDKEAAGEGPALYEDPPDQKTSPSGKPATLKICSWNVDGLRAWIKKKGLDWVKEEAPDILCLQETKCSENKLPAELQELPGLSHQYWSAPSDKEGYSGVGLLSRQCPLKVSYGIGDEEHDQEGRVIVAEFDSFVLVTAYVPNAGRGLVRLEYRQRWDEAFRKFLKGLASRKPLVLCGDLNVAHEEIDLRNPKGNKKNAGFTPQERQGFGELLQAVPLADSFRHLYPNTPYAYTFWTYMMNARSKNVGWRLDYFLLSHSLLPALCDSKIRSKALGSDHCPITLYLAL
Procedure, shortened: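 Read-out: TAMRA fluorescence (525 nm ex, 598 nm em) from cleavage of a quenched THF abasic-site duplex, 50 nM final; activity taken as intensity change between third and first of three reads 60 s apart.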

[14] = Counterscreen for APE1 Inhibitors: Fluorescent Dye Displacement Validation Assay (AID 1707)
Procedure, shortened: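 Loss of Thiazole Orange fluorescence marks promiscuous DNA binders. The dye (250 nM) is mixed with 50 nM abasic-site dsDNA in pH7.5 Tris buffer containing MgCl2, then compounds are added and emission is read once.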

[15] = target: Endonuclease 4 (Escherichia coli (strain K12)) (UniProt P0A6C1); assay: Counterscreen for APE1 Inhibitors: qHTS Validation Assay for Inhibitors of Endonuclease IV (AID 1708)
Procedure, shortened: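 Incision of a double-stranded 50 nM TAMRA/BHQ-2 abasic substrate was followed kinetically (525/598 nm, reads every 60 s) after 15 min enzyme–compound preincubation with 2 nM EndoIV in pH 7.5 Tris buffer with MgCl2, DTT and Tween-20; concentration-response format.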

[16] = qHTS for differential inhibitors of proliferation of Plasmodium falciparum line 3D7 (AID 1876); also: potency is read from the fitted curve at half-maximal effect
[17] = qHTS for differential inhibitors of proliferation of Plasmodium falciparum line Dd2 (AID 1882); settings: Potency: Plasmodium falciparum Dd2 proliferation inhibition; also: nearly all actives have a fitted effect of over 65% in size
Procedure, shortened: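 SYBR Green DNA fluorescence (ex 485, em 535 nm) after overnight lysis quantifies parasite growth; compound exposure lasted 72 h at 37 C on infected red cells at 2.5% hematocrit, 0.3% parasitemia (final). Artemisinin 0.29 uM and vehicle wells define normalization.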

[18] = qHTS for differential inhibitors of proliferation of Plasmodium falciparum line W2 (AID 1883); settings: Potency: Plasmodium falciparum W2 proliferation inhibition;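 also: potency is read from the fitted curve at half-maximal effect; parasites grown with compound for 72 h before lysis and staining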
[19] = target: Ferritin light chain (Equus caballus) (UniProt P02791); assay: qHTS Validation Assay for Identification of Novel General Anesthetics (AID 2323)
Sequence of Ferritin light chain (Equus caballus) (P02791 2-175 limits assumed): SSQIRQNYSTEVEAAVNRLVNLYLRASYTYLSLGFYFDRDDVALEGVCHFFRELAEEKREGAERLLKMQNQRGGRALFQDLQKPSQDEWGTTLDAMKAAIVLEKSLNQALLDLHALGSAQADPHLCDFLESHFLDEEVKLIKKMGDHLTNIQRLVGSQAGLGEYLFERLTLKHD
Procedure, shortened: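 10 uM horse-spleen apoferritin + 1-AMA (50% saturated, PBS); cpd pin-transferred, 10 min RT. Ex 380/Em 535 nm endpoint. Activity normalized between free 1-AMA and 1-AMA/apoferritin; 4-parameter Hill fit of concentration-response.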

[20] = target: ATP-dependent DNA helicase Q1 (Homo sapiens) (UniProt P46063); assay: qHTS Validation Assay for Inhibitors of RecQ-Like Dna Helicase 1 (RECQ1) (AID 2353)
Sequence of ATP-dependent DNA helicase Q1 (Homo sapiens) (P46063 whole entry, looked up): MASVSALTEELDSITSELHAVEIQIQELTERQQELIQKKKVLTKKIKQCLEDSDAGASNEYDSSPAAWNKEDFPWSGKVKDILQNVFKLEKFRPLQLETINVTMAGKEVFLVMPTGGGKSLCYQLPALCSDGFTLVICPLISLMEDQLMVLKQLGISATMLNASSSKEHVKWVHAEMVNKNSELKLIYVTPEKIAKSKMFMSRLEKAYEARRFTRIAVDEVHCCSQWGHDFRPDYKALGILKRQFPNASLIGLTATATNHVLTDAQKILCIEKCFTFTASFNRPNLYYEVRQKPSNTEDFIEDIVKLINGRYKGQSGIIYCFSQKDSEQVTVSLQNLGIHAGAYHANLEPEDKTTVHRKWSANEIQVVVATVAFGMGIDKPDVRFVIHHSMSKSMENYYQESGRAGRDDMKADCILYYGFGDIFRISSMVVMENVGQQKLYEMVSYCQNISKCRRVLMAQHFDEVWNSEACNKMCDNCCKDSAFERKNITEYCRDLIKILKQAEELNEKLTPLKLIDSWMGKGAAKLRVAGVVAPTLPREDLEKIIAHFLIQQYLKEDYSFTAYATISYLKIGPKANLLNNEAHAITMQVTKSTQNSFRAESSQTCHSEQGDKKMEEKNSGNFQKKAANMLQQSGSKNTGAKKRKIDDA
Procedure, shortened: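 RECQ1T1 50 nM; forked duplex (20 bp + 30-nt ss tails) 200 nM, ATP 2 mM final; pH 8.0, 2 mM MgCl2, 2.5 ug/ml poly(dI-dC); 15 min compound preincubation; discontinuous kinetic read over 2 h at RT.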

[21] = Validation screen for small molecules that induce DNA re-replication in MCF 10A normal breast cells (AID 463097); also: nearly all actives have a fitted effect of over 60% in size
Procedure, shortened: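 250 MCF 10A cells/well; compound pin-transferred; 48 hr, 37 C, 5% CO2; Hoechst 40 min; imaged 405/500-530 nm. Hits = more high-intensity nuclei.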

[22] = target: M-phase phosphoprotein 8 (Homo sapiens) (UniProt Q99549); assay: qHTS Validation Assay for Inhibitors for MPP8 Chromodomain Interactions with Methylated Histone Tails (AID 488949);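 also: AlphaScreen signal from MPP8 chromodomain bound to biotinylated H3K9me3 peptide; top concentration of the series differs between compounds; nearly all actives have a fitted effect of over 55% in size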
Procedure, shortened: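 AlphaScreen read-out: streptavidin donor and nickel chelate acceptor beads (final 10 ug/mL), 30 min in the dark at RT. Complex of 50 nM MPP8 and 50 nM b-H3(1-18)K9me3 peptide had been exposed to compounds for 30 min beforehand.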

[23] = target: Transient receptor potential cation channel subfamily V member 1 (Homo sapiens) (UniProt Q8NER1); assay: HTS Assay for Compounds that Act as Enhancers of the Vanilloid Receptor 1 (AID 488979)
Sequence of Transient receptor potential cation channel subfamily V member 1 (Homo sapiens) (Q8NER1 whole entry, looked up): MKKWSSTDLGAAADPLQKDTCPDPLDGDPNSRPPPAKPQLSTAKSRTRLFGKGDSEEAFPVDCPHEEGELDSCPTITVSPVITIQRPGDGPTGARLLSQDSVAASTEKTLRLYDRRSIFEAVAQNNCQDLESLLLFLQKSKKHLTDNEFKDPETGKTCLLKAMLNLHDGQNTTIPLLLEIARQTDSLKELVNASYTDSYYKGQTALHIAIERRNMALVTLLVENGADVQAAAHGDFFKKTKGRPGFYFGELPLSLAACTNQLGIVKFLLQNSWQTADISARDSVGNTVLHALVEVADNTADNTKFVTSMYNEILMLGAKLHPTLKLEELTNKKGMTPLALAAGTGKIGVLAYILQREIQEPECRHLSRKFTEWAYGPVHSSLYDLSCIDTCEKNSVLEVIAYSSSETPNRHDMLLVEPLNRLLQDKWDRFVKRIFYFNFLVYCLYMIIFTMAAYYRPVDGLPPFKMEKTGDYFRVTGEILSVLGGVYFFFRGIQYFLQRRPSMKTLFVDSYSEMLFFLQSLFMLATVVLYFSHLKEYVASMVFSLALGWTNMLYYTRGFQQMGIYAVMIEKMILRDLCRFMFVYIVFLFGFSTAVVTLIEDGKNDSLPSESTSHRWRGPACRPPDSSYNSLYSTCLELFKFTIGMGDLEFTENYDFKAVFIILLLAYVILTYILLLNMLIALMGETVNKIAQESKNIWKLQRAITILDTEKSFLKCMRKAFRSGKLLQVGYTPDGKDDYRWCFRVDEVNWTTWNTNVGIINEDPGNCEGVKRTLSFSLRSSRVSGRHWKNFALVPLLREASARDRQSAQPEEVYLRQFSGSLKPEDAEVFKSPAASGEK
Procedure, shortened: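 Calcium influx kinetics via Fluo-8 (480/520 nm) in TRPV1-expressing cells, 2000/well cultured overnight at 35.5C. Compound-alone read 3 min (agonist phase), followed by EC20 capsaicin challenge for 2 min (enhancer phase).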

[24] = target: Thyrotropin receptor (Homo sapiens) (UniProt P16473); assay: qHTS Assay for Antagonists of the Thyroid Stimulating Hormone Receptor (AID 488980)
Procedure, shortened: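 TSHR-HEK293 cells; 70 uM RO 20-1724 PDE inhibitor; compound + EC80 TSH (4 nM final); anti-cAMP cryptate antibody/cAMP-d2 in lysis buffer, 30 min RT; HTRF 665/620 nm read.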

[25] = target: Thyrotropin-releasing hormone receptor (Homo sapiens) (UniProt P34981); assay: qHTS for Small Molecule Agonists and Allosteric Enhancers of Human TRH Receptor: Validation Screen for Agonists (AID 493127;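 active = calcium activation more than 3 SD above the typical response in the agonist read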;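 also: intracellular calcium rise by fluo-8 fluorescence before TRH EC20 addition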); settings: TRH receptor agonist cell assay; at 2 µM; stronger effect = higher value
Sequence of Thyrotropin-releasing hormone receptor (Homo sapiens) (P34981 whole entry, looked up): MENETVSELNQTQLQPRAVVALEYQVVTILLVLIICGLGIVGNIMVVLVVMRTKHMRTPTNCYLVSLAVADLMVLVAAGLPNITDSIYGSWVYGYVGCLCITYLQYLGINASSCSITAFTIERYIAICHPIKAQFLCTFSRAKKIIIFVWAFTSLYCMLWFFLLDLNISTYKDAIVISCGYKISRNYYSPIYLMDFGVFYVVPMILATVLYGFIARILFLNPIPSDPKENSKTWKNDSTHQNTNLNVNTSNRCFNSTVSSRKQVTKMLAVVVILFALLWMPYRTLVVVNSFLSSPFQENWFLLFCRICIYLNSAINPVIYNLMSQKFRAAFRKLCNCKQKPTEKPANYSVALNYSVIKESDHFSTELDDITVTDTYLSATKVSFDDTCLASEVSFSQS
Procedure, shortened: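 Compounds are added by online pintool to dye-loaded TRHR cells while fluorescence is recorded every second. A rise in calcium signal during the agonist read marks activation; a later 10 nM TRH addition (EC20) serves the separate enhancer mode.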

[26] = target: Galactokinase (Homo sapiens) (UniProt P51570); assay: qHTS Validation Assay for Inhibitors of Human Galactokinase (GALK) (AID 493189)
Sequence of Galactokinase (Homo sapiens) (P51570 whole entry, looked up): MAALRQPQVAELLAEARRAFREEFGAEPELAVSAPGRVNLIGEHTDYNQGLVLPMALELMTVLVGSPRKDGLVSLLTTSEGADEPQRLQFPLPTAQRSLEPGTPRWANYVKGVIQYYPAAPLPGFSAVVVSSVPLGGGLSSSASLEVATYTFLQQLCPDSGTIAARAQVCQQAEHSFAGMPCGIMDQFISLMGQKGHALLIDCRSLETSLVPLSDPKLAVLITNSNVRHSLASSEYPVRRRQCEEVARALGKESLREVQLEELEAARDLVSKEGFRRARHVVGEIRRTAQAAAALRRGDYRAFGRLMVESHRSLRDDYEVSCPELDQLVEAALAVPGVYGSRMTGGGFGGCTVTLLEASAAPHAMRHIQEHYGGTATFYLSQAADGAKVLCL
Procedure, shortened: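 Luminescence from leftover ATP (Kinase-Glo Plus, 10 min) served as read-out after a 1 h room-temperature reaction of 5 nM GALK, 100 uM galactose and 35 uM ATP at pH8.0.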

[27] = target: Voltage-gated inwardly rectifying potassium channel KCNH2 (Homo sapiens) (UniProt Q12809); assay: qHTS Assay for Small Molecule Inhibitors of the Human hERG Channel Activity (AID 588834);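 also: top concentration of the series differs between compounds; lower thallium flux fluorescence means stronger hERG block; nearly all actives have a fitted effect of over 50% in size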
Procedure, shortened: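 Thallium-flux (FluxOR) read-out on FDSS: fluorescence read 10 s before and 2 min after stimulation buffer. hERG-BacMam-transduced U2OS cells, compound exposure about 10 min. AC50 by standard Hill equation.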

[28] = measured here: cell count channel max response
[29] = measured here: lipid channel max response

COc1ccc(-c2cc(=O)c3c(OC)c(OC)c(OC)c(OC)c3o2)cc1
activity change, negative = inhibition [1]: -8.95% [at 30.8 µM] (inactive)
outcome [2]: inactive

C[n+]1cccc(C(=O)[O-])c1
Potency [3]: inactive
Potency [4]: inactive
outcome [5]: inactive
activity change, negative = inhibition [6]: 6.06% (inactive)
max response [6, 28]: -1.12%
max response [6, 29]: 2.73%
Potency [7]: inactive
outcome [8]: inactive

COc1ccc2c(c1OC)C(=O)OC2C1c2c(cc3c(c2OC)OCO3)CCN1C (configuration not stated)
activity change, negative = inhibition [9]: 11.6% [at 17.2 µM] (inactive)
activity change, negative = inhibition [10]: -3.27% [at 17.2 µM] (inactive)
activity, negative = inhibition [11]: 9.27% [at 17.2 µM] (inactive)
Potency [12]: > 20.6 µM (inactive)
activity change, negative = inhibition [6]: 0.209% (inactive)
max response [6, 28]: -33.3%
max response [6, 29]: -33.7%
outcome [13]: inactive
outcome [14]: inactive
outcome [15]: inactive
Potency [16]: 12.6 µM (active)
Potency [17]: inactive
Potency [18]: 14.1 µM (active)
outcome [19]: inactive
outcome [20]: inactive
outcome [21]: inactive
Potency [22]: inactive
outcome [23]: inactive
outcome [24]: inactive
activation [25]: -4.69% (inactive)
outcome [26]: inactive
Potency [27]: inactive
